Holding throughout (experiment): NCI-60 one-dose screen, 48 h (100 = growth as untreated, 0 = no growth, -100 = all killed)
Holding throughout (conditions): 10 µM unless noted

Assay [1] deals with HCT-15 colon.
The test system of assay [2] is HT29 colon.
The test system of assay [3] is SNB-75 CNS.
Assay [4] has as its system SNB-19 CNS.
Assay [5] relates to U251 CNS.
Assay [6] deals with PC-3 prostate.
Assay [7] deals with SK-MEL-5 melanoma.
Assay [8] deals with UACC-62 melanoma.
Assay [9] relates to LOX IMVI melanoma.
The test system of assay [10] is SK-MEL-28 melanoma.

The structures appear in SMILES notation. This is part of a sample that, as a whole, favours compounds with a hit. Of some 83,000 tested, about 20% had one in any assay.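 Testing used 96-well plates and a 48-hour single-concentration exposure. Example: -40 means 40% of the starting cells died.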 A number with no mark means an inactive call. Calls of active or inactive are those of the source. The calls were made as follows: active = growth percent below 10; inactive = the rest.

For `Cc1cc(C)n(C(=O)CSc2nc3sc4c(c3c(=O)n2-c2ccccc2)CCCCC4)n1`, the growth in [1] is 103%; in [2], 105%; in [3], 89.6%; in assay [4], 95.4%; in assay [5], 97.4%; in [6], 99%. The growth was 93% in assay [7], 95.6% in assay [8], 98.9% in [9] and 110% in assay [10].
Regarding `Cc1ccc(Nc2oc(-c3ccccc3)nc2[P+](c2ccccc2)(c2ccccc2)c2ccccc2)cc1`, the growth in [1] is -34.4% (active); in [2] it was -28.1% (active); in assay [3], -2.21% (active); in assay [4] it was 0.303% (active); in assay [5], -58% (active); in assay [6], -21.1% (active). In addition, the growth in assay [7] was -99.7% (active); in [8], -35.4% (active); in assay [9], -100% (active); in assay [10], 1.52% (active).
Turning to `O=C(Nc1ccc2c(c1)-c1ccccc1C2)C1CC(=O)N(c2ccc3c(c2)OCO3)C1` (stereo not given), the growth in assay [1] is 89.3% [50 µM]; in assay [2] it was 64.6% [50 µM]; in assay [3] it was -2.42% [50 µM] (active); in assay [4], 46.4% [50 µM]; in assay [5], 19% [50 µM]; in assay [6], 33.1% [50 µM]. In addition, the growth in assay [7] is 56% [50 µM]; in assay [8], 44.3% [50 µM]; in assay [9], 63.1% [50 µM]; in assay [10], 33.4% [50 µM].
Regarding `Nc1nc(N)c2c(n1)NC(c1cccc(Nc3ccnc4cc(C(F)(F)F)ccc34)c1)CC(c1ccc(Cl)cc1)=N2` (stereo not given), the growth in [1] was 20.3%; in assay [2], 10.6%; in [3], 47.9%; in assay [4], 62.8%; in assay [5], 36.7%; in assay [6] it was 32.4%. Besides, the growth in assay [7] was 47.2%; in [8] it was 76.3%; in assay [9], 37.5%; in [10], 80.7%.
Consider `C#C[C@]1(O)CC[C@H]2[C@@H]3CC=C4c5sc(-c6cccc(C)c6)nc5CC[C@]4(C)[C@H]3CC[C@@]21C`, for which the growth in [1] was 56.6%; in [2] it was 38.8%; in [3], 13.8%; in assay [4], 86.7%; in assay [5] it was 71.8%; in assay [6], 40.5%. The growth in assay [7] was 82.5%; in [8] it was 77.3%; in assay [9], 55%; in [10] it was 55.9%.
Consider `COc1cc(C(=O)n2nc(NCCCc3ccccc3)c3cc(N)ccc32)cc(OC)c1OC`, for which the growth in [1] is 90.8%; in assay [2], 91.8%; in assay [3] it was 85.2%; in assay [4], 101%; in assay [5], 100%; in assay [6] it was 79%. The growth in assay [7] was 89.4%; in assay [8] it was 92.2%; in [9] it was 79.9%; in assay [10] it was 96.4%.
With `C/C(=C(\c1ccc(OCCCN(C)C)cc1)c1ccc(OC(=O)Cc2ccccc2)cc1)c1ccc(Cl)cc1`, the growth is 45.2% in [1]; 4.56% (active) in assay [2]; 77.3% in assay [3]; 89.8% in [4]; 55% in [5]; 75.9% in [6]. Also, the growth was 82.7% in assay [7], 81.8% in [8], 3.29% (active) in assay [9] and 76.4% in assay [10].
With `CCOC(=O)/C(=C\c1ccccc1Cl)P(=O)(OCC)OCC`, the growth in assay [1] is 34.4%; in assay [2], 34.7%; in assay [3], 51%; in assay [4], 84.8%; in [5] it was 66.3%; in [6], 45.8%. In addition, the growth in assay [7] is 79.5%; in assay [8], 56.7%; in [9], 0.286% (active); in [10] it was 65.2%.
As to `CN1CCN(Cc2ccc(NC(=O)c3cncc(C#Cc4cnc(N)c5ccc(C#N)cc45)c3)cc2C(F)(F)F)CC1`, the growth in assay [1] is -82.4% (active); in [2], -32.4% (active); in [3], -20% (active); in assay [4], 25.8%; in assay [5], 3.03% (active); in assay [6], 27.4%. Also, the growth in [7] is -93.2% (active); in assay [8], -51.8% (active); in [9] it was -95.8% (active); in assay [10], -81% (active).
For the compound `COC(=O)c1nc(-c2ccccc2)oc1S(=O)(=O)N1CCN(c2ccc(OC)cc2)CC1`, the growth was 42.8% in [1]; 43.8% in assay [2]; 101% in assay [3]; 97.8% in assay [4]; 90.8% in [5]; 63.9% in assay [6]. Besides, the growth was 90.8% in assay [7], 86.8% in assay [8], 62.9% in [9] and 88.3% in [10].
Regarding `COc1ccc(C(c2cc(OC)c(OC)c(OC)c2)n2cncn2)cc1O` (stereo not given), the growth is 14% in assay [1]; 5.3% (active) in assay [2]; 48.6% in assay [3]; 33.3% in assay [4]; 15.3% in assay [5]; 21.2% in [6]. The growth in assay [7] was 14.6%; in assay [8], 32%; in assay [9] it was 43.5%; in [10], 57%.
For `COC(=O)c1nc(-c2ccc(C)cc2)oc1N1CCOCC1`, the growth in assay [1] was 84.8%; in [2], 86.8%; in assay [3], 84.6%; in assay [4] it was 94.9%; in [5], 100%; in assay [6] it was 110%. Besides, the growth in [7] was 103%; in assay [8], 88%; in [9], 107%; in [10], 104%.
Consider `O=c1ccc2nc(-c3ccccc3)nn(-c3ccccn3)c-2c1`, for which the growth in assay [1] was 33.9%; in assay [2] it was -46.5% (active); in assay [3] it was 106%; in [4], 102%; in assay [5] it was 94.4%; in [6], 83.5%. Moreover, the growth was 76.6% in assay [7], 93.4% in assay [8], 49.6% in assay [9] and 87.2% in assay [10].

The record behind these values is PubChem BioAssay (NCI).
